High-throughput results (PubChem BioAssay)
Hits are enriched below; roughly 2.3% of the tested compounds scored in any of these assays.
ZTA DNA inh: counter-screen for EBNA-1 inhibitors: inhibitors of Epstein-Barr virus ZTA; ZTA-DNA binding, fluorescence polarization; inhibition, % at 11 µM; P03206; 320,000 compounds, 0.15% hits; in the data active = inhibition above about 33%
Target sequence (P03206 whole entry, looked up): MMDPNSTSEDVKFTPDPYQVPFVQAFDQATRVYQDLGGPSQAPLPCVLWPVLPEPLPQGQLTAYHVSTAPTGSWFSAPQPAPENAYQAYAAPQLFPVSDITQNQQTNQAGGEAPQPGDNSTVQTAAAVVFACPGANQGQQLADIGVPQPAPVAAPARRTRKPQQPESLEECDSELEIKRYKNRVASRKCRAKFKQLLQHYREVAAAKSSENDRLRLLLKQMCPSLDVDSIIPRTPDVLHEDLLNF
PP1 counter: PP1-alpha phosphatase inhibitors, primary screen, counter-screen for PP5 inhibitor project, biochemical, fluorescence, OMFP substrate, single point; Serine/threonine-protein phosphatase PP1-alpha catalytic subunit (Homo sapiens), P62136; purified PP1alpha; inhibition, % at 6.7 µM; 320,000 compounds, 0.9% hits; AID 2235, 2010;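 active = inhibition above the mean inhibition of all tested compounds plus 3 SD, computed separately for each screening campaign, cut at about 15% in these data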
Target sequence (P62136 whole entry, looked up): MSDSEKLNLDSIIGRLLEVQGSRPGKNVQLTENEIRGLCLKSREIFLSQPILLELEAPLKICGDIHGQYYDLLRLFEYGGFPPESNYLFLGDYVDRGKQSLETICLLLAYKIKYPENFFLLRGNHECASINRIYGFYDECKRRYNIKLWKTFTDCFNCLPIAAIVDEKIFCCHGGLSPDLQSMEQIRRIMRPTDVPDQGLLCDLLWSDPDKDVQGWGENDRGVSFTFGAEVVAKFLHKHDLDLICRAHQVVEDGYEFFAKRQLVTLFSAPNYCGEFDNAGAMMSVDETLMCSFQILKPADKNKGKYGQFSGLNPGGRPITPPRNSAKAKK
bovine MsrA act: bovine MsrA enzyme activators, primary screen, biochemical, absorbance, HTS | Methionine sulfoxide reductase A (Bos taurus) | purified bovine MsrA, absorbance read-out | activation, % at 10.6 µM | 360,000 compounds, 0.3% hits | AID 602163, 2012; in the data active = activation above about 7.5%;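 note: 0% = vehicle and 100% = reference activator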
PP5 inh: PP5 phosphatase inhibitors, primary screen, biochemical, fluorescence. Serine/threonine-protein phosphatase 5 (Homo sapiens), P53041. AID 1987, 2009. inhibition, % at 6.7 µM. 320,000 compounds, 0.18% hits. purified PP5c, OMFP substrate fluorescence;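 active = inhibition above the campaign's mean inhibition across all tested compounds plus 3 SD, cut at about 9.5% in these data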;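 note: 0% = DMSO only and 100% = 100 µM cantharidin control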
EBNA-1 inhibitor: EBNA-1 DNA-binding inhibitors, primary screen, biochemical, fluorescence polarization. inhibition, % at 14.8 µM. 300,000 compounds, 0.34% hits; in the data active = inhibition above about 28%
MsrA inhibitor: bovine MsrA enzyme inhibitors, primary screen, biochemical, absorbance, HTS; Methionine sulfoxide reductase A (Bos taurus); purified bovine MsrA, absorbance read-out; inhibition, % at 15.5 µM; 360,000 compounds, 0.75% hits; AID 651718, 2012; in the data active = inhibition above about 4.5%;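 note: 0% = vehicle wells with enzyme and 100% = reference inhibitor wells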
EBNA-1 confirm: EBNA-1 DNA-binding inhibitors, retest, confirmation, biochemical, fluorescence polarization, triplicate | 830 compounds, 35% hits | inhibition, % at 14.8 µM | shares compounds with EBNA-1 inhibitor | Recombinant EBNA-1 DBD, Cy5-DNA fluorescence polarization;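 active = mean inhibition across replicates above a set limit taken from the earlier primary screen, cut at about 28% in these data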;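 note: plate controls were EBNA-1 protein with DMSO for no effect and wells lacking EBNA-1 for full effect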
ZTA DNA inh trip: EBV Zta DNA binding inhibitors, counter-screen for EBNA-1 inhibitor project, biochemical, fluorescence polarization, triplicate; shares compounds with EBNA-1 inhibitor; Zta-ZRE DNA binding, Cy5 fluorescence polarization; inhibition, % at 11.1 µM; 830 tested, under 10 active; AID 2328, 2010;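 active = mean inhibition over triplicates above a set limit taken from the primary EBNA-1 screen, cut at about 37% in these data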;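 note: purified full length Zta protein with Cy5 labeled ZRE DNA probe; 0% = Zta with DMSO and 100% = wells lacking Zta protein; inhibitors lower polarization by freeing the labeled DNA probe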
* = called active by the depositor; x = no result shown.

SMILES	ZTA DNA inh	PP1 counter	bovine MsrA act	PP5 inh	EBNA-1 inhibitor	MsrA inhibitor	EBNA-1 confirm	ZTA DNA inh trip
COc1ccccc1C(=O)NCC(=O)N/N=C/c1cn[nH]c1-c1ccccc1	-2	-6	-4	0	-8	-1	x	x
O=C(CCn1nnc2ccccc21)Nc1nnc(COc2ccccc2F)s1	0	1	2	4	4	1	x	x
COc1ccc(N=C2NC(=O)/C(=C/C=C/c3ccccc3)S2)cc1	12	-2	-3	-3	32*	0	29*	16
COc1ccc(CNC(=O)c2c(C)cc(=O)oc2C)cc1	-7	-4	-4	-1	-3	3	x	x
CCc1ccc(C(=O)COC(=O)c2cccnc2Cl)cc1	-9	-2	-10	2	-7	1	x	x
Cc1nn(C)c(C(=O)N/N=C/c2ccc(-c3ccccc3)cc2)c1Cl	6	6	1	-1	37*	0	28*	25
CCCCCn1c(=O)[nH]c2cc(C(=O)NCc3ccc4c(c3)OCO4)ccc2c1=O	-5	7	-3	1	31*	-1	18	15
S=C(NCc1ccco1)Nc1ccc(Cl)cc1	-8	2	-2	1	31*	0	-4	0
CN1OC[C@@H]2CN3C(=Nc4cc(C(F)(F)F)cc(C(F)(F)F)c4)Sc4ccccc4[C@@H]3C[C@@H]21	x	x	x	x	x	1	x	x
COc1ccc(C(=O)COC(=O)c2ccc(NC(=O)c3ccccc3)cc2)cc1	13	-1	-2	-4	29*	-1	-9	7
COc1ccccc1C(=O)N/C(=C\c1cn(C)c2ccccc12)C(=O)N1CCOCC1	9	-4	-4	1	11	3	x	x
O=C(c1ccc(S(=O)(=O)N2CCCCCC2)cc1)N1CCC(CN2C(=O)c3cccc4cccc(c34)C2=O)CC1	4	0	3	-2	30*	0	-5	4
Cc1cc(C)n(/N=C/c2c[nH]c3ccccc23)c(=O)c1C#N	-1	-6	-2	0	28*	2	14	-7
COc1ccc(-c2nc(SC(CC(=O)NCCO)c3cccs3)n[nH]2)cc1 (stereo unspecified)	7	-5	-2	3	-4	0	x	x
Cc1ccc(C(=O)O)cc1NC(=O)CSc1ncnc2sc3c(c12)CCC3	4	2	-6	0	3	0	x	x
O=C(Nc1ccc(F)cc1)N(Cc1ccco1)Cc1cc2cc3c(cc2[nH]c1=O)OCO3	0	0	1	1	28*	0	12	5
CCO/C(=C/c1sc2ccc(OC)cc2[n+]1CCCS(=O)(=O)[O-])CC	-21	1	3	2	-11	4	x	x
O=C(O)C(Cc1ccccc1)N1C(=O)/C(=C/C=C/c2ccco2)SC1=S (stereo unspecified)	x	x	-9	x	x	1	x	x
CC(C)(C)c1cc(NC(=O)COC(=O)c2ccccc2)n(-c2ccccc2)n1	x	x	-5	x	x	0	x	x
CCOc1ccc(NC(=O)c2cccc(NC(=O)c3ccccc3)c2)cc1	0	-5	-4	-7	46*	1	37*	-3
C=CCN=C1NC(c2ccccc2C(F)(F)F)C(C(=O)OC)=C(C)N1Cc1ccc(C(F)(F)F)cc1 (stereo unspecified)	x	x	x	x	x	-1	x	x
CCn1c(SCC(=O)c2c[nH]c3ccccc23)nnc1-c1cccs1	-3	-1	1	2	30*	-1	23	12
COc1ccccc1CN1C[C@@H]2C[C@@H](c3[nH]c4c(C)cccc4c3C)N3CCC[C@@]23C1=O	6	6	-3	2	3	-1	x	x
Cn1c(=O)c2sccc2n(Cc2cccc(Br)c2)c1=O	18	0	-7	-3	0	-1	x	x
CC(Oc1ccccc1)C(=O)Nc1nc(-c2ccccn2)cs1 (stereo unspecified)	x	x	-7	x	x	-1	x	x
SMILES	ZTA DNA inh	PP1 counter	bovine MsrA act	PP5 inh	EBNA-1 inhibitor	MsrA inhibitor	EBNA-1 confirm	ZTA DNA inh trip
O=C(NC(=S)NNC(=O)c1ccccc1O)c1ccco1	9	1	-1	0	-8	2	x	x
CC(=O)C1=C(O)C(=O)N(CCCn2ccnc2)C1c1ccc(Br)cc1 (stereo unspecified)	11	-4	-6	3	40*	3	9	6
COC(=O)C(=N/Nc1ccccc1C(=O)OC)/C(C)=N/O	9	-3	-3	-2	57*	3	42*	-2
NC(=O)C[N+]1(CC#CC(O)(c2ccccc2)c2ccccc2)CCCC1	12	-3	-3	0	128*	2	2	-1
COc1ccc(C(=O)NCC2CCN(C(=O)C(=O)c3cc4ccccc4o3)CC2)cc1	x	x	x	x	x	2	x	x
O=C(NCCc1ccc(F)cc1)c1ccc2c(=O)n3c(nc2c1)CCC3	-12	-2	-2	3	45*	1	-4	-5
Cc1ccc(N(Cc2ccc(C(=O)NC3CCCCC3)cc2)S(C)(=O)=O)cc1C	-4	-2	-12	2	31*	0	34*	-14
COC(=O)c1cn(NC(=O)Cc2ccc(Cl)c(Cl)c2)c(=O)c2ccccc12	-4	-3	-3	-2	44*	0	25	-8
Cc1ccc(C(C[N+](=O)[O-])c2c(C)[nH]n(-c3ccccc3)c2=O)cc1 (stereo unspecified)	9	-1	-5	3	3	-1	x	x
Fc1ccc(-[n+]2nc(Nc3ccccc3)sc2-c2c(Cl)cccc2Cl)cc1	-12	13	-2	-5	-7	1	x	x
Cc1ccc(/C=C2\SC(=S)N(CCC(=O)NNC(=O)c3ccc(O)cc3)C2=O)cc1	-5	3	-4	-1	29*	1	57*	10
CCCCNc1ccc(C(CC(N)=O)NC(=O)Cc2ccc(Br)cc2)cc1[N+](=O)[O-] (stereo unspecified)	-7	6	5	1	7	2	x	x
O=C1/C(=C/c2ccccc2F)SC(=S)N1CC(=O)N1CCCCC1c1cccnc1 (stereo unspecified)	11	13	-3	1	8	2	x	x
COC(=O)Cc1nnn2c1CC(OC)c1ccccc1-2 (stereo unspecified)	x	x	x	x	x	0	x	x
CCN(CC(=O)NC1CCS(=O)(=O)C1)C(C)C(=O)Nc1ccc(F)cc1 (stereo unspecified)	7	-3	-1	1	x	0	x	x
O=C(NCc1ccc2c(c1)OCO2)C1CCC(CNS(=O)(=O)c2ccc(Cl)cc2)CC1 (stereo unspecified)	-2	2	-8	2	30*	1	63*	8
